Screening data: PubChem BioAssay, NMMLSC
RGS8-Gao reg: human RGS8-Galphao interaction regulation; P09471; multiplexed bead flow cytometry, RGS8-Galphao binding; actives lie on both sides; response (percent of control binding), % at 10 µM; 220,000 compounds, 0.34% hits; AID 1423; in the data active = response below about 60% or above about 140%; inactive = in between;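 note: Galphao activated as the GDP aluminium fluoride complex binding bead-coupled RGS8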
Target sequence (P09471 whole entry, looked up): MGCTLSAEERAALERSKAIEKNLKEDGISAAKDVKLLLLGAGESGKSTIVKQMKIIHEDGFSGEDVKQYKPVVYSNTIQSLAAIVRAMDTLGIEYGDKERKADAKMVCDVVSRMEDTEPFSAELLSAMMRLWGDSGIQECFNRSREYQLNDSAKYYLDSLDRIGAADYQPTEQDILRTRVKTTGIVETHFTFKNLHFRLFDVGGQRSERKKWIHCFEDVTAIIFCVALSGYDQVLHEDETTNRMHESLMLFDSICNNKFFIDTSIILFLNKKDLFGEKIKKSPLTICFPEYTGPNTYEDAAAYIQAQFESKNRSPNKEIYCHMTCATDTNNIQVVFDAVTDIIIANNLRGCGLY
RGS16-Gao HTS: RGS16-Galphao interaction regulator (human); bead-based flow cytometry RGS16-Galphao binding, fluorescence; actives lie on both sides; binding response (% of control), % at 10 µM; 220,000 compounds, 0.38% hits; AID 1441;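 note: Galphao activated by GDP with aluminum fluoride before binding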
RGS7-Gao: regulators of human RGS7-Galphao interaction | P09471 | AID 1439 | Multiplexed bead flow cytometry, RGS7-Galphao binding; actives lie on both sides | binding response (% of control), % at 10 µM | 220,000 compounds, 0.35% hits; in the data active = binding response below about 49% or above about 150%; inconclusive = no clear call, values can overlap the other calls; inactive = in between;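 note: fluorescent Galphao held in activated GDP-AlF4 state binding bead-coupled RGS7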
Avidin bead fluor: avidin bead compound fluorescence profile; Avidin beads, compound fluorescence 488/530 nm, flow cytometry; active compounds read high; 220,000 compounds, 0.38% hits; fluorescence (KMESF) at 10 µM; in the data active = fluorescence above about 47
RGS4-Gao reg: human RGS4-Galphao interaction regulation. P09471. Multiplexed bead flow cytometry, RGS4-Galphao binding; actives lie on both sides. binding response (% of control), % at 10 µM. 220,000 compounds, 0.33% hits. AID 1415; in the data active = binding response below about 49% or above about 150%; inactive = in between;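 note: fluorescent Galphao activated with aluminum fluoride binding bead-coupled RGS4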
GSH bead fluor: compound fluoresces at 488/530 nm on GSH beads; AID 1776; 190,000 compounds, 0.25% hits; GSH beads flow cytometry, compound fluorescence 488/530 nm; active compounds read high; fluorescence (KMESF) at 10 µM; in the data active = fluorescence above about 89;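 note: glutathione beads carrying GST-tagged Bcl family fusion proteins plus one bare bead set; values are compound well signal with DMSO vehicle wells as background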
RGS-Gao: regulators of human RGS4-Galphao interaction; shares compounds with RGS16-Gao HTS; multiplexed bead flow cytometry, RGS–Galpha-o binding; RGS4–Galpha-o binding response, % at 10 µM; 1,600 compounds, 99% hits; AID 1504;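 note: fluorescently labeled Galpha-o bound to GDP with aluminium fluoride binding biotinylated RGS beads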
Target sequence (P09471 whole entry, looked up): as above
Target sequence (P49798 whole entry, looked up): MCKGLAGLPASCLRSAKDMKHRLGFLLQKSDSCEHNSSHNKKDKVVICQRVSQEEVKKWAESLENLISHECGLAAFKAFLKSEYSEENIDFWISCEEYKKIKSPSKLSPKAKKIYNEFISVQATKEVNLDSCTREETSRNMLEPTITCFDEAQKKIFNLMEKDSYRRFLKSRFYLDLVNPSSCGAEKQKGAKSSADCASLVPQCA
Avidin counter: counter-screen: compounds disrupting biotin binding to avidin beads. inhibition, % at 10 µM. streptavidin beads, fluorescein-biotin binding, flow cytometry. AID 1783. shares compounds with RGS16-Gao HTS. 1,700 tested, under 10 active;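 active = inhibition above 50%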;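 note: median green fluorescence of gated singlet beads compared with DMSO control wells; 0% = DMSO wells and 100% = complete loss of bead fluorescence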
RGS8-Gao single: confirmation of regulators of human RGS8-Galphao interaction; shares compounds with RGS16-Gao HTS; bead-based flow cytometry RGS8-Galphao binding, fluorescence; actives lie on both sides; binding response (% of control), % at 10 µM; 1,700 compounds, 3% hits; in the data active = binding response below about 72% or above about 130%; inactive = in between;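 note: Galphao activated as GDP AlF4 complex before binding bead RGS8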
RGS7-Gao single: confirmation of regulators of human RGS7-Galphao interaction | response (percent of control binding), % at 10 µM | shares compounds with RGS16-Gao HTS | 1,700 compounds, 7.8% hits | bead-based flow cytometry RGS7-Galphao binding; actives lie on both sides; in the data active = response below about 75% or above about 130%; inactive = in between;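 note: fluorescent Galphao activated with GDP and aluminum fluoride binding bead-coupled RGS7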
RGS16-Gao conf: RGS16-Galphao interaction regulation, single point confirmation. shares compounds with RGS16-Gao HTS. bead-based flow cytometry, RGS16-Galphao binding; actives lie on both sides. response (% of control binding), % at 10 µM. 1,700 compounds, 4% hits. AID 1838; in the data active = response below about 74% or above about 130%; inactive = in between;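 note: Galphao activated as the GDP aluminium fluoride complex binding bead-coupled RGS16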
RGS4-Gao confirm: RGS4-Galphao interaction regulation, single point confirmation. 1,700 compounds, 4% hits. RGS4-Galphao binding, multiplexed bead flow cytometry; actives lie on both sides. binding response (% of control), % at 10 µM. shares compounds with RGS16-Gao HTS; in the data active = binding response below about 74% or above about 130%; inactive = in between
RGS19-Gao conf: confirmation of regulators of human RGS19-Galphao interaction; shares compounds with RGS16-Gao HTS; bead-based flow cytometry RGS19-Galphao binding; actives lie on both sides; response (percent of control binding), % at 10 µM; 1,700 compounds, 5% hits; AID 1841; in the data active = response below about 50% or above about 160%; inactive = in between;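 note: 100% = no compound control and 0% = blank background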
* marks the source's active call; other numbers are inactive results; u = inconclusive; x = no result given; [ ] = remark or other dose. Most compounds without a hit are left out; they make up all but 1.2% or so of the library. Unless noted, the rule behind the calls is not given here.

SMILES	RGS8-Gao reg	RGS16-Gao HTS	RGS7-Gao	Avidin bead fluor	RGS4-Gao reg	GSH bead fluor	Avidin counter	RGS8-Gao single	RGS7-Gao single	RGS16-Gao conf	RGS4-Gao confirm	RGS19-Gao conf	others
Oc1ccc(N=Nc2n[nH]c(-c3ccccc3)n2)cc1	82	14*	87	7	91	12	1	95	56*	72*	72*	35*	RGS-Gao=91*
Cc1ccc2nsnc2c1NC(=O)c1cncc(Br)c1	104	105	101	9	103	12	x	x	x	x	x	x
CCOC(=O)Cc1c(C)nc(Cc2ccc(OC(C)C)cc2)[nH]c1=O	101	103	103	12	101	14	x	x	x	x	x	x
O=C(c1cc(F)cc2c1OCOC2)N1CCN(c2ccc(F)cc2)CC1	99	101	u	6	103	x	x	x	x	x	x	x
O=S(=O)(Nc1ccccc1)c1ccc2c(c1)CCO2	101	100	u	8	102	x	x	x	x	x	x	x
CSCCC(NS(=O)(=O)c1ccc(F)cc1)C(=O)NCc1ccc(S(N)(=O)=O)cc1 (stereo unspecified)	100	104	u	x	100	x	x	x	x	x	x	x
Cc1ccc(NC(=O)COC(=O)CCNS(=O)(=O)c2ccc(C)c(C)c2)cc1	103	105	99	2	101	8	x	x	x	x	x	x
COc1cc(-c2nnc(-c3ccccc3)o2)cc(OC)c1OC	x	x	x	x	x	18	x	x	x	x	x	x
CCCc1nc2c(o1)CC(CC(C)SCC)CC2=O (stereo unspecified)	7.4*	-7.1*	-1.3*	-4	-7.5*	44	1	99	99	97	97	107
c1ccc2c(C3=NNC(=NC4CCCCC4)SC3)c[nH]c2c1	79	5.2*	95	8	96	5	0	102	101	103	105	97	RGS-Gao=96*
CCOC(=O)c1c(C)n(CC)c2ccc(OC(=O)c3ccc([N+](=O)[O-])cc3)cc12	100	100	x	5	102	9	1	95	95	95	95	103
COc1ccc(NC(=O)Nc2cc(C)ccc2OC(F)F)c(OC)c1	x	x	x	x	x	33	0	81	72*	80	78	71
CSc1ccc(C2C(C#N)=C(N)Oc3c2ccc(=O)c2c(C)oc(C)c32)cc1 (stereo unspecified)	132	473	254*[activator]	93*	180*[activator]	159*	2	99	96	101	100	98
O=C(CSc1nc2ccccc2c(=O)n1-c1ccccc1)NCc1ccc2c(c1)OCO2	97	99	103	22	102	12	x	x	x	x	x	x
O=C1CCCC2=C1C(c1cccs1)n1ncnc1N2 (stereo unspecified)	105	142	163*[activator]	80*	202*[activator]	25	-1	93	61*	72*	74*	40*
CCn1c(SCC(=O)Nc2cc(C(C)(C)C)nn2-c2ccccc2)nnc1-c1cccs1	96	91	185*[activator]	86*	110	18	0	94	89	95	93	86	RGS-Gao=110*
O=C(CN1CCN(Cc2ccc(Cl)cc2)C1=O)NCCCN1CCOCC1	14*	13*	8.9*	-1	18*	19	2	100	100	101	102	100
COc1ccc(-n2ncc3c(=O)n(CC(=O)Nc4ccc(S(=O)(=O)N5CCOCC5)cc4)cnc32)cc1	99	97	97	3	99	11	x	x	x	x	x	x
Cc1cccc(C(=O)NNC(=O)C2CCCO2)c1 (stereo unspecified)	12*	1.0*	14*	-2	21*	24	1	120	137*[activator]	124	132*[activator]	135
COC(=O)c1ccccc1COn1c(=O)c[n+]([O-])c2ccccc21	91	187	158*[activator]	45	231*[activator]	19	0	101	100	99	103	96
O=C(Nc1ccc(F)cc1)NC1(C(=O)NCc2cccs2)CCCCC1	105	126	104	10	109	24	x	x	x	x	x	x
O=C(c1cccs1)N1CCc2ccccc21	126	136	153*[activator]	4	154*[activator]	27	0	92	86	89	89	90
N#CCSc1nnc2sc3ccccc3n12	104	101	98	6	102	23	x	x	x	x	x	x
N#CC1=C(N)Oc2n[nH]c(-c3cccs3)c2C1c1ccccc1C(=O)O (stereo unspecified)	101	102	104	9	105	19	x	x	x	x	x	x
C/C(=N/NC(=O)CNc1ccc(Cl)cc1C)c1ccc(C)cc1	100	99	99	7	98	12	x	x	x	x	x	x
SMILES	RGS8-Gao reg	RGS16-Gao HTS	RGS7-Gao	Avidin bead fluor	RGS4-Gao reg	GSH bead fluor	Avidin counter	RGS8-Gao single	RGS7-Gao single	RGS16-Gao conf	RGS4-Gao confirm	RGS19-Gao conf	others
O=C(CCSCc1ccc(Cl)cc1)NCCc1ccccc1	97	93	97	12	103	11	x	x	x	x	x	x
CN(C)CCCNC(NC(=O)/C=C/c1ccccc1)C(Cl)(Cl)Cl (stereo unspecified)	99	103	u	6	100	x	x	x	x	x	x	x
CC(C)c1cc(C(=O)OCC(=O)NC(=O)NCc2ccco2)c(O)c(C(C)C)c1	101	105	u	9	103	9	x	x	x	x	x	x
COc1cc(NC(=O)C/C(C)=N/NC(=O)C(OC)c2ccccc2)c(OC)cc1Cl (stereo unspecified)	106	116	112	12	104	5	x	x	x	x	x	x
Fc1ccc(C(Nc2ccccn2)c2c[nH]c3ccccc23)cc1 (stereo unspecified)	141*[activator]	156	133	23	125	14	0	104	103	102	103	111	RGS-Gao=125*
Nc1nc(NCCCN2CCOCC2)nc(Nc2cccc(Cl)c2)c1[N+](=O)[O-]	108	118	u	5	117	x	x	x	x	x	x	x
Cc1cccc(OCC(=O)N2CCOCC2)c1	97	123	271*[activator]	277*	160*[activator]	11	0	101	95	103	101	101
